Assay results taken from PubChem BioAssay (NCI).
About 83,000 compounds went through this panel and 20% of them were active in at least one assay; those are over-represented in the sample as a whole.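 Compound tested at a single concentration for 48 hours in 96-well plates; a percent growth value below 10 was scored as active.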 Calls of active or inactive are those of the source.

test system: MDA-MB-468 breast; experiment: NCI-60 one-dose screen, 48 h (100 = growth as untreated, 0 = no growth, -100 = all killed); conditions: 10 µM unless noted

Compound | growth
c1ccc2[nH]c(-c3cc(-c4ccc5c(c4)OCO5)n[nH]3)nc2c1 | 51.2% (inactive)
O=C(O)C1[S][Sb]([CH](C(=O)O)[CH](C(=O)O)[Sb]2[S]C(C(=O)O)C(C(=O)O)[S]2)[S]C1C(=O)O (stereo not given) | 81.6% (inactive)
COc1cc(N)c2ncccc2c1SC | 107% (inactive)
CO[C@H]1/C=C/O[C@@]2(C)Oc3c(C)c(O)c4c(O)c(c5c(nc6cc(C)ccn65)c4c3C2=O)NC(=O)/C(C)=C\C=C\[C@H](C)[C@H](O)[C@@H](C)C(O)[C@@H](C)[C@H](OC(C)=O)[C@@H]1C (stereo not given in full) | 105% (inactive)
COc1cc([N+](=O)[O-])c2ncccc2c1O | 95.1% (inactive)
N#CC1=C(N)Oc2c(ccc3ccccc23)C1c1cc2ccccc2n2nnnc12 (stereo not given) | -8.83% (active)
CN(C)CCCCNc1ccc(NCCCCN(C)C)c2c1C(=O)c1c(O)ccc(O)c1C2=O | 96.8% (inactive)
CCc1ccc(Oc2c(-c3ccc(OCc4ccc(Cl)cc4)cc3O)nn(C)c2C(F)(F)F)cc1 | -11.1% (active)
CC/C=C\CCC/C=C1/C(=O)C=C[C@@H]1C/C=C\CCCC(=O)O | 76.1% (inactive)
COC(=O)c1cccnc1 | 97.7% (inactive)
CCO/C=N/C1=C(C#N)C(c2ccc(F)cc2)c2sc3c(C)cccc3c2O1 (stereo not given) | 6% (active)
COc1cc(C(=O)Nc2ccc(N(C)C)cc2)cc(OC)c1OC | 80% (inactive)
CCOC(=O)c1ccc(Nc2ncnc3ccc(NC(=O)c4ccccc4)cc23)cc1 | 88.9% (inactive)
C=CC(=O)N[C@@H](/C=C/C(=O)OCC)Cc1ccc(-c2cc(Cl)cc(Cl)c2)cc1 | 1.83% (active)
CCN(CC)c1ccc(C2=NN(C(C)=O)C(c3cc(OC)c(OC)c(OC)c3)C2)cc1 (stereo not given) | 17% (inactive)
O=[N+]([O-])c1cccc(N=Nc2ccc(O)cc2O)c1 | 69.6% (inactive)
O=C1c2ccc3c4c(ccc(c24)C(=O)N1CCCNCc1ccccc1Cl)C(=O)N(CCCNCc1ccccc1Cl)C3=O | -89% (active)
Nc1ccc(NC(=O)c2ccccc2)c2c1C(=O)c1ccccc1C2=O | 107% (inactive)
NCC(=O)CCC(=O)O | 100% (inactive)
CCN1C(=O)N(CC)C2Nn3c(s/c(=C4\C(=O)N(C)c5ccccc54)c3=O)=NC21 (stereo not given) | 12.2% (inactive)

Compound | growth
CN(C)CCN(C)CC(C)(C)C(=O)/C=C/c1ccc(Cl)cc1 | -46.2% (active)
O=S(=O)(Nc1ccc(Cl)cc1Cl)c1ccc(-c2cnc(C3CC3)o2)cc1 | -34.2% (active)
Cc1ccc(/C=C/C(=O)C(=O)/C=C/c2ccc(C)cc2)cc1 | 110% (inactive)
COC(=O)c1cc(-c2ccc(Cl)c(Cl)c2)[nH]c(=O)c1C#N | 99.6% (inactive)
COc1ccc(-c2csc(NC(=O)CSc3nc(C)cc(=O)[nH]3)n2)cc1 | 118% (inactive)
Cc1ccc(S(=O)(=O)c2nc(-c3ccccc3)oc2SCC(N)=O)cc1 | 91.7% (inactive)
C=C(C)[C@@H]1CC[C@]2(C(=O)N3CCOCC3)CC[C@]3(C)[C@H](CC[C@@H]4[C@@]5(C)C/C(=C/c6ccncc6)C(=O)C(C)(C)[C@@H]5CC[C@]43C)[C@@H]12 | 21.4% (inactive)
Cc1nn(-c2ccccc2)c2nc3c(nc12)C(=O)CCC3 | 88.3% (inactive)
O=C1C=CC(=O)N1CCCCCCCCCCN1C(=O)C=CC1=O | 70.9% (inactive)
N#CC(C#N)=C(C#N)c1c[nH]c2ccccc12 | 38.8% (inactive)
CCOC(=O)c1sc(Nc2ncccn2)nc1-c1ccccn1 | 10.4% (inactive)
Cn1cc(-c2csc(-c3cn(CCNC(=O)OC(C)(C)C)c4ccccc34)n2)c2cccnc21 | 23.4% (inactive)
Cc1ccc(NC(=O)c2sc3nc(C)c(Br)c(C)c3c2N)cc1 | 66.6% (inactive)
CC(=O)OC(C(=O)c1ccccc1)c1ccccc1 (stereo not given) | 109% (inactive)
C#Cc1cccc(Nc2ncnc3cc(OC)c(OCCCCCCC(=O)NO)cc23)c1 | -44.4% (active)
CNC(=O)c1ccc(Nc2ncc(C(F)(F)F)c(NCc3nccnc3N(C)S(C)(=O)=O)n2)cc1 | -50.1% (active)
Fc1ccc(NCc2cn(-c3ccccc3)nc2-c2ccc(OCc3ccccc3)cc2)cc1Cl | 119% (inactive)
O=C1c2ccccc2-c2ccccc2C1(Cl)Cl | -86.6% (active)
COc1ccc(/C=C2\CN(Cc3cn(CCNc4ccnc5cc(Cl)ccc45)nn3)C/C(=C\c3ccc(OC)c(OC)c3)C2=O)cc1OC | -37.7% (active)
COc1ccc(/C(C)=N/NS(=O)(=O)c2ccc(C)cc2)cc1OC | 104% (inactive)
